ST2 IL33 inh = inhibitors of human ST2 (IL1RL1) binding to IL-33; Q01638; AlphaLISA ST2-Fc/biotin-IL-33 interaction, 1 h; inhibition, % for hits at 17 µM; 2.3% of 78,000 active; AID 1259354; in the data active = inhibition above about 30%
Target sequence (Q01638 whole entry, looked up): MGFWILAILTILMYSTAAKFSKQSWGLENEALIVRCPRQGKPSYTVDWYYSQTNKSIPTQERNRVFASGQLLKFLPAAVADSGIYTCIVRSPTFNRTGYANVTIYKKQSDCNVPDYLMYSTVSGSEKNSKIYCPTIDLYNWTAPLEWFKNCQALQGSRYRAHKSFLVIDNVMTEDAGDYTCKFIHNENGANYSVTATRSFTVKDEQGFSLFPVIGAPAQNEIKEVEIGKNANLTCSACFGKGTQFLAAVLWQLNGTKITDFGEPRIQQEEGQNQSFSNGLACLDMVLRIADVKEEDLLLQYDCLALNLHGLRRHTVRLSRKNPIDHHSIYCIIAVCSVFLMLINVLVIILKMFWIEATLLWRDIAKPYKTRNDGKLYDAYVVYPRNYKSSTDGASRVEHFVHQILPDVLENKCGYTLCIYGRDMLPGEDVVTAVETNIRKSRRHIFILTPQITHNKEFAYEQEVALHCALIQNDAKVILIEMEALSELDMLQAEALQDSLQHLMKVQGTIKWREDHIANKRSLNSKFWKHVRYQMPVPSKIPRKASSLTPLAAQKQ
Hits are given with their value; – = inactive. Many of the other results were omitted from the sample, so hits are more common in it than they were.

SMILES | ST2 IL33 inh
O=[N+]([O-])c1ccc(N2CCOCC2)cc1NCc1ccco1 | –
COC(=O)[C@H]1C[C@@H](O)CCN1S(=O)(=O)c1ccc(C(F)(F)F)cc1 | –
NC(=O)Cn1c(=O)n(CCCC(=O)NCc2ccco2)c(=O)c2sccc21 | –
CCCCOC(=O)Nc1ccc(N(C)C)cc1 | 42%
COC(=O)c1sc2ccccc2c1NC(=O)c1cc2ccccc2oc1=O | –
CCOc1ccccc1N=Cc1c(O)n(-c2ccccc2C)c(=O)c2ccccc12 | –
Cc1ccc(C(=O)Nc2ccc3oc(-c4ccncc4)nc3c2)cc1C | –
O=C(CSc1nc2c(c(=O)n1-c1ccc(Cl)cc1)SCC2)N1CCCc2ccccc21 | –
CN1C[C@@H](NC(=O)c2ccccc2)C[C@H]1c1nc(-c2ccc(F)cc2)no1 | –
COc1nccnc1-c1cccc(CN2CCOCC2)c1 | –
CC(C)(C)c1ccc(C(=O)NCCCN=C2NS(=O)(=O)c3ccccc32)cc1 | –
COc1ccc(N(C)C)cc1 | 32%
CCC(=O)Oc1ccc2c(-c3ccccc3)cc(=O)oc2c1 | –
Cc1[nH]c2ccccc2c1C=C1C(=O)OC2(CCCCC2)OC1=O | 48.0%
CCCc1nc(C)cc(N2CCN(c3ncccc3C(N)=O)CC2)n1 | –
N#CC1=C(N)N(c2ccccc2[N+](=O)[O-])C2=C(C(=O)CCC2)C1c1cccc([N+](=O)[O-])c1 (stereo not drawn) | 31.0%
COc1cc2c(cc1CNCc1cccnc1Oc1ccc(C)nc1)CCC2 | –
CCn1c(C(C)NC(C)=O)nc2ccccc21 (stereo not drawn) | –
O=C(NCC1Cc2cc(-c3cccnc3)cc(F)c2O1)C1CCCc2c1[nH]c1ccccc21 (stereo not drawn) | –
COC(=O)[C@@H]1Cc2ncn(C(C)C)c2CN1S(=O)(=O)c1ccc(OC)cc1 | –
Cc1cccc(S(=O)(=O)N2CCSC2c2ccc(Br)cc2)c1 (stereo not drawn) | –
CCN(CC)CCNC(=O)c1sc2ccccc2c1Cl | –
CCCNC(=O)C1CCC(Cn2c(=O)c3sccc3n(CC(=O)NC(C)C)c2=O)CC1 (stereo not drawn) | –
COCC1(C(=O)N2CCC(C(O)c3cccs3)CC2)CCC1 (stereo not drawn) | –
O=C(NCc1nc2ccccc2n1Cc1ccccc1F)c1ccccc1 | –
SMILES | ST2 IL33 inh
O=C(c1ccc2nc3ccccc3c(=O)n2c1)N1CCN(Cc2ccccc2)CC1 | –
CSc1ccc(C2Nc3cccc4cccc(c34)N2)cc1 | 31.0%
COc1ccc(-c2noc([C@@H]3C[C@H](NC(=O)Nc4ccc(C)cc4)CN3C)n2)cc1 | –
COc1cccc(C=Nc2ccc(S(=O)(=O)Nc3ccccn3)cc2)c1 | –
CCCc1oncc1C(=O)N1CCC2(CN(C)C(=O)O2)C1 (stereo not drawn) | –
Cc1ccc(C2=N/C(=C\c3cccc(F)c3)C(=O)O2)cc1[N+](=O)[O-] | –
O=C(Nc1cccc(Cl)c1)c1cccc([N+](=O)[O-])c1 | 92%
CN1CCc2[nH]c3c(Cl)cccc3c2C1 | –
COc1ccc(CN2CCN(Cc3cnc(S(C)(=O)=O)n3CC(C)C)CC2=O)cc1 | –
CCC(C)NC(=O)CN1C(=O)C2CCCCN2c2ccc(C(=O)N(C)C)cc21 (stereo not drawn) | –
COCc1nc(NCC(c2sccc2C)N(C)C)c2cnn(C)c2n1 (stereo not drawn) | –
CCOc1ccc(-n2c(SCc3ccc(F)cc3)nc3c(c2=O)SCC3)cc1 | –
COc1ccccc1C(=O)N(c1ccc(Br)cc1)C1C=CS(=O)(=O)C1 (stereo not drawn) | –
CCN(CC)c1ccc(N=Cc2cccc(OC)c2O)cc1 | 94%
COc1ccc(Nc2ncnc3c2cnn3-c2cccc(C)c2)c(OC)c1 | –
COc1ccc(C2=C/C(=C/c3ccc4c(c3)OCO4)C(=O)O2)c(OC)c1 | –
Cc1ccc(-c2ccc(C=C3C(=O)OC(C)(C(C)(C)C)OC3=O)o2)cc1[N+](=O)[O-] (stereo not drawn) | –
COc1cc(/C=C2\C(=O)N(c3ccc(Cl)c(C(=O)O)c3)N=C2C)c([N+](=O)[O-])cc1OC | 64%
O=C1NC(=Nc2ccc(O)cc2)S/C1=C\c1cccc(O)c1 | –
Cc1ccc(C(c2c(C)[nH][nH]c2=O)c2c(C)[nH][nH]c2=O)o1 | –
COc1ccc(CN2CCCCC2)c(OC)c1C | –
FC(F)(F)c1ccc(N2CCN(Cc3ccccc3)CC2)nc1 | –
Cc1ccc(NS(C)(=O)=O)c(C)c1 | –
CCOc1c(N2CCN(c3ccccc3)CC2)c(=O)c1=O | –
CCCOc1ccc(C(O)=C2C(=O)C(=O)N(CCCN3CCOCC3)C2c2cccnc2)cc1 (stereo not drawn) | –
SMILES | ST2 IL33 inh
O=C(Nc1ccc(Br)cc1)c1noc2c1CCCCC2 | –
COc1cc(C=O)ccc1OC(=O)N1CCOCC1 | –
CSCC(=O)N[C@H]1CCN2C(=O)N(c3ccc(C(C)C)cc3)C(=O)[C@@H]2C1 | 52%
Cc1cc(C)c(S(=O)(=O)N2CCCCC2)cc1S(=O)(=O)N1CCCCC1 | –
CC(NC(=O)c1ccc(-n2cnnc2)cc1)c1ccccc1-n1cccn1 (stereo not drawn) | –
COc1cc(C(c2ccc(C)o2)c2ccc(C)o2)c([N+](=O)[O-])cc1OC | 36.0%
Cc1ccccc1OCc1nc(C#N)c(N2CCCCC2)o1 | 68%
Cc1ccc(/C=C2\N=C(c3ccccc3C)OC2=O)o1 | 65%
Cc1nn(C)cc1CNC(=O)NC1CCCCC1 | –
